Laboratory results: PubChem BioAssay (EPA / NIEHS)
The source made the active and inactive calls. The calls were made as follows: active = hit-call score of the fitted dose curve at least 0.9, where 1 is the maximum; inactive = score below 0.9.

Assays:
[1] = APR_HepG2_CellLoss_72hr: Apredica 72-hour HepG2 Assay for Cell Loss (AID 2282915); conditions: high-content imaging
Outline: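 HepG2 cells were exposed for 72 hr to compounds at 0.39–200 uM (ten concentrations, duplicate) in 0.5% v/v final DMSO. Nuclei were stained with Hoechst 33342 after 3.7% formaldehyde fixation, imaged at 20x, and counted; fits bidirectional versus DMSO.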

[2] = APR_HepG2_P-H2AX_72hr: Apredica 72-hour HepG2 Assay for H2AX Phosphorylation (AID 2282916); conditions: imaging, actives raise or lower the signal;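 also: phospho-histone H2A.x immunostain intensity per cell marking DNA damage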
Outline: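 HepG2 cells treated 72 h at 0.39–200 uM, 0.5% DMSO final, duplicates. Formaldehyde-fixed, Triton-permeabilised, immunostained for phospho-H2A.x with Hoechst; fluorescence imaged at 20x, bidirectional fit versus DMSO.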

[3] = APR_HepG2_MitoMembPot_72hr: Apredica 72-hour HepG2 Assay for Mitochondrial Membrane Potential (AID 2282917); conditions: imaging, actives raise or lower the signal
Outline: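 HepG2 cells exposed 72 h to compounds at 0.39–200 uM (0.5% v/v DMSO, duplicates); MitoTracker Red CMXRos 250 nM loaded 30 min before 3.7% formaldehyde fixation, imaged by HCS fluorescence. Bidirectional fit versus DMSO.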

[4] = APR_HepG2_MitoticArrest_72hr: Apredica 72-hour HepG2 Assay for Mitotic Arrest (AID 2282918); conditions: high-content imaging, actives raise or lower the signal
Outline: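 HepG2, 72 hr exposure, 0.39–200 uM in duplicate, 0.5% v/v DMSO final. Formaldehyde-fixed, Triton-permeabilized, anti-phospho-histone H3/FITC plus Hoechst. ArrayScan imaging at 20x; curves fit bidirectionally against DMSO baseline.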

[5] = APR_HepG2_MicrotubuleCSK_72hr: Apredica 72-hour HepG2 Assay for Microtubule CSK Stabilty (AID 2282919); conditions: HepG2 microtubule cytoskeleton, high-content imaging, actives raise or lower the signal
Outline: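 HepG2 human liver cells were dosed for 72 h at ten concentrations from 0.39 to 200 uM in duplicate (0.5% v/v DMSO final). Fixed, permeabilized cells were immunostained for alpha-tubulin (Cy5) with a Hoechst counterstain and imaged at 20x.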

[6] = APR_HepG2_P-H2AX_24hr: Apredica 24-hour HepG2 Assay for H2AX Phosphorylation (AID 2282920); conditions: high-content imaging, actives raise or lower the signal
Outline: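 HCS fluorescence imaging of phospho-H2A.x immunostain (with Hoechst 33342 nuclear counterstain) in HepG2 after 24 hr compound exposure; 10 concentrations, 0.39–200 uM, duplicate wells, 0.5% v/v DMSO. Gain or loss of signal fitted relative to DMSO baseline.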

[7] = APR_HepG2_StressKinase_72hr: Apredica 72-hour HepG2 Assay for Stress Kinase (AID 2282921); conditions: HepG2 stress kinase (phospho-c-Jun) imaging, actives raise or lower the signal
Outline: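 HepG2 cells treated 72 hr with 0.39–200 uM compound, 0.5% v/v DMSO, duplicate wells. After formaldehyde fixation and Triton permeabilization, stained with anti-phospho-c-Jun (1:500) and Cy3 secondary, imaged at 20x. Fitted in both directions against DMSO.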

[8] = APR_HepG2_p53Act_72hr: Apredica 72-hour HepG2 Assay for p53 Activation (AID 2282923); conditions: high-content imaging, actives raise or lower the signal;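 also: average cellular p53 protein immunofluorescence intensity in HepG2 cells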
Outline: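 HepG2 cells exposed 72 h to 0.39–200 uM in 0.5% DMSO, duplicates. Fixed, permeabilized cells immunostained for p53 (Cy5) with Hoechst; imaged at 20x, fluorescence analyzed bidirectionally against DMSO.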

[9] = APR_HepG2_MitoMass_72hr: Apredica 72-hour HepG2 Assay for Mitochondrial Mass (AID 2282924); conditions: high-content imaging, actives raise or lower the signal;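 also: MitoTracker Red CMXRos stain intensity per cell imaged as mitochondrial mass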
Outline: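 HepG2 cells were exposed for 72 hr to compounds at 0.39–200 uM (ten concentrations, duplicate, 0.5% v/v DMSO final). Live cells were stained with 250 nM MitoTracker Red CMXRos for 30 min, then fixed in 3.7% formaldehyde and imaged by HCS fluorescence.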

[10] = APR_HepG2_StressKinase_24hr: Apredica 24-hour HepG2 Assay for Stress Kinase (AID 2282922); conditions: HepG2 stress kinase (phospho-c-Jun) imaging, actives raise or lower the signal
Outline: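 HepG2 cells exposed 24 hr to compound at 0.39–200 uM (10 concentrations, duplicate), 0.5% v/v DMSO final. Fixed in 3.7% formaldehyde, permeabilized with Triton X-100, immunolabeled for phospho-c-Jun with Hoechst 33342; HCS fluorescence imaging, bidirectional fit versus DMSO.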

Measured: AC50

CC(=O)OC/C=C(\C)CCC=C(C)C
not listed: [10]
inactive: all other assays above

OC[C@@H](O)[C@@H](O)[C@H](O)[C@H](O)CO
not listed: [10]
inactive: all other assays above

CCCCc1ccc2c(n1)[C@@H](c1ccc(OC)cc1C[C@H](C)C(=O)O)[C@H](C(=O)O)[C@H]2c1ccc2c(c1)OCO2
not listed: [5]
inactive: all other assays above

CC(=O)Oc1ccccc1C(=O)O
not listed: [5]
inactive: all other assays above

O=C(O)CCCCC(=O)O
not listed: [10]
inactive: all other assays above

CC(=O)C(C)=CC1C(C)=CCCC1(C)C (centres undefined)
not listed: [5]
inactive: all other assays above

CCCc1cc(=O)[nH]c(=S)[nH]1
not listed: [5]
inactive: all other assays above

CCCCCCCC=O
not listed: [5]
inactive: all other assays above

COCCOC[C@H](CC1(C(=O)NC2CCC(C(=O)O)CC2)CCCC1)C(=O)Oc1ccc2c(c1)CCC2 (some centres undefined)
not listed: [10]
inactive: all other assays above

Cc1c(C(=O)O)c(O)cc2c1C(=O)c1c(O)c([C@@H]3O[C@H](CO)[C@@H](O)[C@H](O)[C@H]3O)c(O)c(O)c1C2=O
active: [3] 40.9 µM
not listed: [10]
inactive: all other assays above

COc1cc(S(=O)(=O)O)c(C)cc1N=Nc1c(O)ccc2cc(S(=O)(=O)O)ccc12
not listed: [10]
inactive: all other assays above

CCCCCCOCCO
not listed: [10]
inactive: all other assays above

Clc1cc(Cl)c(Cl)cc1Cl
not listed: [10]
inactive: all other assays above

Nc1ccc2c(c1)C(=O)c1ccccc1C2=O
active: [1] 11.5 µM | [2] 16.2 µM | [4] 10.2 µM | [6] 21.2 µM | [8] 19.3 µM
inactive: [3] | [5] | [7] | [9]

CCCCC(CC)COC(=O)CC(C(=O)OCC(CC)CCCC)S(=O)(=O)O (centres undefined)
active: [1] 141 µM | [2] 108 µM | [3] 112 µM | [4] 80.8 µM | [6] 102 µM | [8] 103 µM
inactive: [7] | [10] | [9]

COc1ccc(S(=O)(=O)N2C(=O)[C@@](c3ccccc3OC)(N3C[C@H](O)C[C@H]3C(=O)N(C)C)c3cc(Cl)ccc32)c(OC)c1
active: [1] 61 µM | [2] 106 µM | [4] 40.7 µM | [6] 68.2 µM | [7] 100 µM | [8] 100 µM | [9] 65.7 µM
inactive: [3] | [5]

CC(CO)OC(C)CO (centres undefined) (tested in a mixture with another compound)
not listed: [5]
inactive: all other assays above

COCCOCCOC
not listed: [5]
inactive: all other assays above

Cc1cccc([N+](=O)[O-])c1C
not listed: [5] | [10]
inactive: all other assays above

Oc1ccc2c(c1)OC[C@@H](N1CCC(O)(c3ccc(F)cc3)CC1)[C@H]2O
not listed: [5] | [10]
inactive: all other assays above

CCCCCC(=O)O
not listed: [5]
inactive: all other assays above

O=c1c(O)c(-c2ccc(O)c(O)c2)oc2cc(O)cc(O)c12
inactive: [3] | [4] | [7] | [8]
active: [1] 22.6 µM | [2] 68.1 µM | [6] 48.6 µM | [9] 7.83 µM

CCc1c(C(=O)NN2CCCCC2)nn(-c2ccc(Cl)cc2Cl)c1-c1ccc(Br)cc1
active: [1] 27.2 µM | [3] 113 µM | [4] 27.7 µM | [6] 70.4 µM | [7] 32.8 µM | [9] 162 µM
inactive: [2] | [10] | [8]
